Screens: PubChem BioAssay, NMMLSC
RGS8-Gao: regulators of human RGS8-Galphao interaction | P09471 | multiplexed bead flow cytometry, RGS8-Galphao binding; actives lie on both sides | response (percent of control binding), % at 10 µM | hit rate 0.34% among 220,000 | AID 1423; in the data active = response below about 60% or above about 140%; inactive = in between;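 also: Galphao activated as the GDP aluminium fluoride complex binding bead-coupled RGS8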
Target sequence (P09471 whole entry, looked up): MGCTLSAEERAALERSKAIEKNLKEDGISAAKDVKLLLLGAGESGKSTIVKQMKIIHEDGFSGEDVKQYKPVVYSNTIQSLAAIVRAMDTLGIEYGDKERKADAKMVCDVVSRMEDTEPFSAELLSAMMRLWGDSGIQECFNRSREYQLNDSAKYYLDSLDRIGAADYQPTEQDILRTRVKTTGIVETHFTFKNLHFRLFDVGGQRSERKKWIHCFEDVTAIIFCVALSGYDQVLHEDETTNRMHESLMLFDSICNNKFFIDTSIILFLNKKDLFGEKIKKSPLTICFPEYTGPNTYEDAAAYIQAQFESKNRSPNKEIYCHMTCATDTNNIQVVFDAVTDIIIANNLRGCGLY
RGS16-Gao HTS: regulators of human RGS16-Galphao interaction; AID 1441; bead-based flow cytometry RGS16-Galphao binding, fluorescence; actives lie on both sides; binding response (% of control), % at 10 µM; hit rate 0.38% among 220,000; O15492+P09471;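 also: Galphao activated by GDP with aluminum fluoride before binding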
RGS4-Gao reg: modulates binding of RGS4 to human Galphao; P09471; Multiplexed bead flow cytometry; actives lie on both sides; binding response (% of control), % at 10 µM; hit rate 0.33% among 220,000; in the data active = binding response below about 49% or above about 150%; inactive = in between;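 also: fluorescent Galphao activated with aluminum fluoride binding bead-coupled RGS4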
RGS7-Gao reg: regulators of human RGS7-Galphao interaction; P09471; Multiplexed bead flow cytometry, RGS7-Galphao binding; actives lie on both sides; AID 1439; binding response (% of control), % at 10 µM; hit rate 0.35% among 220,000; in the data active = binding response below about 49% or above about 150%; inconclusive = no clear call, values can overlap the other calls; inactive = in between;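 also: fluorescent Galphao held in activated GDP-AlF4 state binding bead-coupled RGS7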
GSH fluor: compound fluoresces at 488/530 nm on GSH beads; GSH beads flow cytometry, compound fluorescence 488/530 nm; hits give high values; fluorescence (KMESF) at 10 µM; hit rate 0.25% among 190,000; AID 1776; in the data active = fluorescence above about 89;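 also: glutathione beads carrying GST-tagged Bcl family fusion proteins plus one bare bead set; values are compound well signal with DMSO vehicle wells as background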
Avidin fluor: compound fluoresces at 488/530 nm on avidin beads; hit rate 0.38% among 220,000; AID 1775; compound fluorescence 488/530 nm, flow cytometry; hits give high values; fluorescence (KMESF) at 10 µM; in the data active = fluorescence above about 47
RGS-Gao: modulates binding between human RGS4 and Galphao; RGS4–Galpha-o binding response, % at 10 µM; shares compounds with RGS16-Gao HTS; hit rate 99% among 1,600; AID 1504; multiplexed bead flow cytometry, RGS–Galpha-o binding;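 also: fluorescently labeled Galpha-o bound to GDP with aluminium fluoride binding biotinylated RGS beads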
Biotin-avidin: biotin-avidin bead binding disruption counter-screen; shares compounds with RGS16-Gao HTS; streptavidin beads, fluorescein-biotin binding, flow cytometry; inhibition, % at 10 µM; 1,700 tested, under 10 active; AID 1783;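 active = inhibition above 50%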;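 also: median green fluorescence of gated singlet beads compared with DMSO control wells; 0% = DMSO wells and 100% = complete loss of bead fluorescence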
RGS8-Gao single: confirmation of regulators of human RGS8-Galphao interaction; shares compounds with RGS16-Gao HTS; hit rate 3% among 1,700; binding response (% of control), % at 10 µM; bead-based flow cytometry RGS8-Galphao binding, fluorescence; actives lie on both sides; in the data active = binding response below about 72% or above about 130%; inactive = in between;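 also: Galphao activated as GDP AlF4 complex before binding bead RGS8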
RGS7-Gao confirm: RGS7-Galphao interaction regulation, single point confirmation; shares compounds with RGS16-Gao HTS; bead-based flow cytometry RGS7-Galphao binding; actives lie on both sides; response (percent of control binding), % at 10 µM; hit rate 7.8% among 1,700; AID 1837; in the data active = response below about 75% or above about 130%; inactive = in between;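 also: fluorescent Galphao activated with GDP and aluminum fluoride binding bead-coupled RGS7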
RGS16-Gao conf: RGS16-Galphao interaction regulation, single point confirmation; hit rate 4% among 1,700; shares compounds with RGS16-Gao HTS; bead-based flow cytometry, RGS16-Galphao binding; actives lie on both sides; response (% of control binding), % at 10 µM; in the data active = response below about 74% or above about 130%; inactive = in between;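 also: Galphao activated as the GDP aluminium fluoride complex binding bead-coupled RGS16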
RGS4-Gao single: RGS4-Galphao interaction regulation, single point confirmation | hit rate 4% among 1,700 | RGS4-Galphao binding, multiplexed bead flow cytometry; actives lie on both sides | shares compounds with RGS16-Gao HTS | binding response (% of control), % at 10 µM; in the data active = binding response below about 74% or above about 130%; inactive = in between
RGS19-Gao single: confirmation of regulators of human RGS19-Galphao interaction | shares compounds with RGS16-Gao HTS | bead-based flow cytometry RGS19-Galphao binding; actives lie on both sides | response (percent of control binding), % at 10 µM | hit rate 5% among 1,700 | AID 1841; in the data active = response below about 50% or above about 160%; inactive = in between;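 also: 100% = no compound control and 0% = blank background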
Target sequence (P09471 whole entry, looked up): as above
Target sequence (P49795 whole entry, looked up): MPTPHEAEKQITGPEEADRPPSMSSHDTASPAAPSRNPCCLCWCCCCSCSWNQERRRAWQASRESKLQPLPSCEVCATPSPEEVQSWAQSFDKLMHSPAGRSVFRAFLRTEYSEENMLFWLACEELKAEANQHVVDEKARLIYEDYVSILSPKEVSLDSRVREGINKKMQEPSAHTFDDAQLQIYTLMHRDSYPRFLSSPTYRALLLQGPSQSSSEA
An asterisk follows results filed as active; i = inactive; ? = inconclusive; / = not tested or not shown; [ ] = dose if it differs, or a comment. Compounds with a hit are over-represented: about 1.2% of the library has one in this group of screens. Unless noted, no rule for the calls is given here.

SMILES	RGS8-Gao	RGS16-Gao HTS	RGS4-Gao reg	RGS7-Gao reg	GSH fluor	Avidin fluor	Biotin-avidin	RGS8-Gao single	RGS7-Gao confirm	RGS16-Gao conf	RGS4-Gao single	RGS19-Gao single	others
CCOc1ccc(NC(=O)COC(=O)CCS(=O)(=O)c2ccc(C)cc2)cc1	102	113	100	100	17	11	/	/	/	/	/	/
CC(C)c1onc(C(=O)N2CCCCC2C)c1[N+](=O)[O-] (stereo unspecified)	30*	-45	28*	23*	14	-1	-1	104	102	107	101	103
COc1cccc(-c2noc(CCCC(=O)N3CCOCC3)n2)c1	98	103	95	102	23	14	/	/	/	/	/	/
CC(C)OP(=O)(OC(C)C)C(NC(=O)c1ccccc1Br)C(N)=O (stereo unspecified)	99	92	97	?	/	3	/	/	/	/	/	/
O=C(CSc1nc2ccccc2[nH]1)Nc1nc(-c2ccc(Br)cc2)cs1	106	109	107	108	12	12	/	/	/	/	/	/
Cc1cc(NC(=O)c2ccccc2)nc(C)n1	150*[activator]	174	174*[activator]	?	/	4	0	104	105	105	104	100
CC1=C(C)CC(C(=O)Nc2cccc(Cl)c2)C(C(=O)O)C1 (stereo unspecified)	101	104	103	99	46	15	/	/	/	/	/	/
O=C(O)/C=C/C(=O)N1CCN(C(c2ccccc2)c2ccccc2)CC1	107	106	111	?	/	6	/	/	/	/	/	/
NC(=O)C1CCCN(C(=O)c2ccc(Cl)cc2)C1 (stereo unspecified)	98	99	97	98	39	9	/	/	/	/	/	/
COc1ccccc1NC(=O)CSC(N)=O	83	78	83	87	21	3	/	/	/	/	/	/
Cc1nc(N)c(Cc2ccc(Cl)cc2Cl)c(N)n1	97	98	97	98	15	10	/	/	/	/	/	/
Cn1ccnc1C(=O)c1cc(SCC(=O)NCc2ccccc2)nc2ccccc12	97	101	102	108	8	8	/	/	/	/	/	/
CCn1c(C)c(CS(=O)(=O)c2ccccc2)[nH]c1=O	100	99	99	97	27	9	/	/	/	/	/	/
COc1ccc(CN(C)C2c3ccccc3-c3ccccc32)cc1	124	186*[activator]	114	109	16	6	3	99	99	99	100	90	RGS-Gao=114*
O=c1[nH]cnc2c1oc1ccccc12	143*[activator]	297	117	106	18	9	0	103	105	104	106	104	RGS-Gao=117*
CC(C)Oc1ccc(Cc2cnc(N)nc2N)cc1	163*[activator]	i	137	132	40	8	0	104	103	102	104	100	RGS-Gao=137*
COc1ccc(Oc2ccccc2/C=C/C(=O)O)cc1	100	101	98	98	12	33	/	/	/	/	/	/
COc1ccc(C(NC(C)=O)c2ccc3cccnc3c2O)c(OC)c1 (stereo unspecified)	47*	15	55	56	13	7	2	98	93	98	97	86	RGS-Gao=55*
CC(C)c1onc(C(=O)N(C)Cc2ccccc2)c1[N+](=O)[O-]	74	24*	89	87	10	2	4	107	105	113	105	111	RGS-Gao=89*
O=c1[nH]c(C2CCCN(S(=O)(=O)c3ccc(F)cc3)C2)nc2c1nnn2Cc1ccccc1 (stereo unspecified)	103	106	106	105	14	10	/	/	/	/	/	/
Cc1ccc(Cn2c(SCC(=O)NCC3CCCO3)nc3c2c(=O)n(C)c(=O)n3C)cc1 (stereo unspecified)	102	101	101	99	13	7	/	/	/	/	/	/
CC1=NCCN1CCNC(=O)Nc1cc(C)cc(C)c1	67	47	47*	?	/	3	-1	101	101	102	102	101
Cc1cc(C)c2c(=O)n(CC(=O)Nc3cccc(F)c3)sc2n1	71	17*	83	?	/	2	0	67*	98	17*	85	24*	RGS-Gao=83*
O=C(Cn1c2[n+](c3ccc(C(F)(F)F)cc31)CCCCC2)Nc1ccccc1	101	106	105	104	9	9	/	/	/	/	/	/
CC1=C(C(N)=O)C(c2cccs2)n2nc(-c3cccc(C)c3)nc2N1 (stereo unspecified)	34*	26	34*	31*	17	8	1	100	101	98	98	92
SMILES	RGS8-Gao	RGS16-Gao HTS	RGS4-Gao reg	RGS7-Gao reg	GSH fluor	Avidin fluor	Biotin-avidin	RGS8-Gao single	RGS7-Gao confirm	RGS16-Gao conf	RGS4-Gao single	RGS19-Gao single	others
CCOC(=O)C1CCN(C(=O)CSc2ccc(Cl)cc2)CC1	49*	8.3*	49*	55	15	2	0	106	103	105	105	100
O=C(Nc1ccccc1F)c1ccc(COc2ccc(Cl)cc2Cl)o1	103	106	101	101	16	7	/	/	/	/	/	/
CCOc1ccc(NS(=O)(=O)c2ccc3ncsc3c2)cc1	134	143	146	152*[activator]	15	8	1	100	97	98	100	111	RGS-Gao=146*
COc1ccccc1N1CCN(C(=O)c2c(-c3ccccc3Cl)noc2C)CC1	77	-11*	64	74	9	10	0	100	101	98	98	102	RGS-Gao=64*
O=C(CN1C(=O)NC2NC(=O)NC21)N/N=C/c1ccc(F)cc1 (stereo unspecified)	104	101	103	96	59	26	/	/	/	/	/	/
N#C/C(=C\c1ccc(N2CCOCC2)o1)C(=O)Nc1ccc(O)cc1	105	106	106	102	10	22	/	/	/	/	/	/
CC(C)CNC(=O)COC(=O)CCC(=O)c1ccc(Cl)cc1	96	81	96	99	12	7	/	/	/	/	/	/
